Records with an inconclusive call do not appear. The source made the active and inactive calls. How the source made its calls, unless noted: active means hit-call score of the fitted dose curve at least 0.9, where 1 is the maximum; inconclusive means response in the unintended direction; inactive means score below 0.9.
Assays:
[1] = ATG_TCF_b_cat_CIS: Attagene CIS-FACTORIAL HepG2 Assay for human T-Cell-Factor with beta-catenin (TCF/b-cat) (AID 2282965; active means hit-call score of the fitted dose curve at least 0.9, where 1 is the maximum; inactive means score below 0.9); settings: HepG2 TCF/beta-catenin cis-reporter transcription, actives raise or lower the signal
Summary of the method: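 HepG2, transient MRTU transfection, cis-element-driven reporters (endogenous TFs). 24 h compound exposure. Readout: reporter mRNA by RT-PCR + 6-FAM primer extension, HpaI digest, capillary electrophoresis. Gain/loss fit vs DMSO baseline.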

[2] = ATG_TAL_CIS: Attagene CIS-FACTORIAL HepG2 Assay for human TAL Basal Promoter (AID 2282966; active means hit-call score of the fitted dose curve at least 0.9, where 1 is the maximum; inactive means score below 0.9;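 further: background control endpoint measuring basal TAL promoter reporter mRNA not a specific factor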); settings: HepG2 Attagene cis-factorial TAL promoter reporter; actives raise or lower the signal
Summary of the method: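 In this cell-based multiplex, HepG2 liver cells bearing cis-promoter reporter constructs are dosed for 24 hours. Total RNA is reverse-transcribed and amplified, labelled fragments are sized by capillary electrophoresis, and signal changes are fitted bidirectionally versus DMSO.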

[3] = ATG_TGFb_CIS: Attagene CIS-FACTORIAL HepG2 Assay for human Transforming Growth Factor (TGF) (AID 2282967; active means hit-call score of the fitted dose curve at least 0.9, where 1 is the maximum; inactive means score below 0.9); settings: HepG2 Attagene CIS TGFb reporter, mRNA transcription; actives raise or lower the signal
Summary of the method: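 Bidirectional fitting relative to DMSO gave the endpoint. Underlying data: reporter mRNA from HepG2 cells carrying transiently transfected cis-regulated reporter constructs, harvested 24 h after dosing and analyzed by RT-PCR and capillary electrophoresis.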

[4] = ATG_VDRE_CIS: Attagene CIS-FACTORIAL HepG2 Assay for human Vitamin D Receptor Element (VDRE) (AID 2282968; active means hit-call score of the fitted dose curve at least 0.9, where 1 is the maximum; inactive means score below 0.9); settings: HepG2 VDRE cis-reporter transcription, actives raise or lower the signal
Summary of the method: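 Transiently transfected HepG2 cells carrying cis-regulated reporter transcription units were exposed for 24 h. Reporter mRNA was measured by RT-PCR with fluorescent labelling and capillary electrophoresis, and fitted in both directions against DMSO.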

[5] = target: X-box-binding protein 1 (Homo sapiens) (UniProt P17861); assay: ATG_Xbp1_CIS: Attagene CIS-FACTORIAL HepG2 Assay for human X-box Binding Protein 1 (XBP1) (AID 2282972; active means hit-call score of the fitted dose curve at least 0.9, where 1 is the maximum; inactive means score below 0.9); settings: HepG2 XBP1 cis-element reporter, Attagene multiplex; actives raise or lower the signal
Sequence of X-box-binding protein 1 (Homo sapiens) (P17861 whole entry, looked up, the tested form may be a part): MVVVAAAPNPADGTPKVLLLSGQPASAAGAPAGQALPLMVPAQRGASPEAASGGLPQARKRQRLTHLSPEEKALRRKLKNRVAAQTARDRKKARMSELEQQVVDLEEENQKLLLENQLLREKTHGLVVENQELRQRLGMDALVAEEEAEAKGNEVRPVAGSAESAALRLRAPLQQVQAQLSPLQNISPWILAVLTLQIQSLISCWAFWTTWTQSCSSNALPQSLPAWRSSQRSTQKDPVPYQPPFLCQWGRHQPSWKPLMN
Summary of the method: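 Fluorescence-labelled cDNA fragments from reporter transcripts, separated by capillary electrophoresis, give the signal. Source: HepG2 cells transfected with promoter-driven reporter units, harvested 24 h post-dose. DMSO served as reference for bidirectional curve fitting.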

[6] = ATG_GAL4_TRANS: Attagene TRANS-FACTORIAL HepG2 Assay for GAL4 (Internal Marker) (AID 2282976); settings: HepG2 Attagene TRANS GAL4 internal marker reporter
Summary of the method: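 RT-PCR/capillary electrophoresis readout of reporter mRNA. HepG2, transient MRTU transfection (GAL4-UAS reporters), 24 h compound exposure. Background-control endpoint, positive direction vs DMSO baseline.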

[7] = target: Bile acid receptor (Homo sapiens) (UniProt Q96RI1); assay: ATG_FXR_TRANS: Attagene TRANS-FACTORIAL HepG2 Assay for Farnesoid X Receptor (FXR) (AID 2282979); settings: HepG2 Attagene TRANS FXR-GAL4 reporter transcription;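 further: hits raise reporter mRNA above DMSO so AC50 marks FXR activation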
Summary of the method: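 Read-out: fluorescent reporter transcripts quantified by capillary electrophoresis after RT-PCR of total RNA. Source cells were HepG2 transiently carrying chimeric NR-GAL4 plus GAL4-UAS reporter units, dosed 24 h. Activity fitted upward relative to DMSO baseline.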

[8] = target: Oxysterols receptor LXR-alpha (Homo sapiens) (UniProt Q13133); assay: ATG_LXRa_TRANS: Attagene TRANS-FACTORIAL HepG2 Assay for human Liver X Receptor alpha (LXRa) (AID 2282980); settings: HepG2 Attagene TRANS reporter, LXRa transactivation
Sequence of Oxysterols receptor LXR-alpha (Homo sapiens) (Q13133 whole entry, looked up, the tested form may be a part): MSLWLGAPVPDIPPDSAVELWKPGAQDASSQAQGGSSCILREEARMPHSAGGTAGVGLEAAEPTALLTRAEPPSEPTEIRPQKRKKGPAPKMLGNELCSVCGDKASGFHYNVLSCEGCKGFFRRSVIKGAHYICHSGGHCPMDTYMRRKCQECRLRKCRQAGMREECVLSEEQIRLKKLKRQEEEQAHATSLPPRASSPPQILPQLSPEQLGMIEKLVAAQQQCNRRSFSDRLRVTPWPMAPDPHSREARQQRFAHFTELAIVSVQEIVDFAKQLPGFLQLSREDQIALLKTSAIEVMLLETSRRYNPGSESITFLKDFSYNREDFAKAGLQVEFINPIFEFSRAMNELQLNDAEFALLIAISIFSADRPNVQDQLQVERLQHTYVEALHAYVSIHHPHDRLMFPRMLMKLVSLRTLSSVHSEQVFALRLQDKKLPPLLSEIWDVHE
Summary of the method: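 Read-out: reporter transcript levels by RT-PCR plus capillary electrophoresis, fluorescence intensity. Transiently transfected HepG2, exogenous NR-GAL4 chimera, GAL4-UAS reporters; 24 h compound exposure. Activity = increase over DMSO negative control.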

[9] = target: Oxysterols receptor LXR-beta (Homo sapiens) (UniProt P55055); assay: ATG_LXRb_TRANS: Attagene TRANS-FACTORIAL HepG2 Assay for human Liver X Receptor beta (LXRb) (AID 2282981); settings: HepG2 Attagene TRANS GAL4-LXRb reporter, mRNA
Sequence of Oxysterols receptor LXR-beta (Homo sapiens) (P55055 whole entry, looked up, the tested form may be a part): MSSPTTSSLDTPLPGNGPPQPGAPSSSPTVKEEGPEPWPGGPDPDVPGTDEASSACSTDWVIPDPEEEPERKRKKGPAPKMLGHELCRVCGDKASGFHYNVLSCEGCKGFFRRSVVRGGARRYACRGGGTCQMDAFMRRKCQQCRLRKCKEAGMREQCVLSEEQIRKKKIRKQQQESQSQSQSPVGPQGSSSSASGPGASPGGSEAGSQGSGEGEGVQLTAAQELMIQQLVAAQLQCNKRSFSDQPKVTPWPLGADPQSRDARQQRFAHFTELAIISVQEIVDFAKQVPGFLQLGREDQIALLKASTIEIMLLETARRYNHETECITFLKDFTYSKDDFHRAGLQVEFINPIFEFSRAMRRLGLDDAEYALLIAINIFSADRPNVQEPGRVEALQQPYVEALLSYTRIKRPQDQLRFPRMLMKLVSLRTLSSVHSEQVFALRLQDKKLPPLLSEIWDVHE
Summary of the method: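 HepG2 cells transiently transfected with GAL4-UAS reporter units for chimeric NR-Gal4 proteins, dosed for 24 h. Reporter transcripts measured by RT-PCR and capillary electrophoresis; gain-of-signal fitting relative to DMSO.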

[10] = target: Hepatocyte nuclear factor 4-alpha (Homo sapiens) (UniProt P41235); assay: ATG_HNF4a_TRANS: Attagene TRANS-FACTORIAL HepG2 Assay for human Hepatocyte Nuclear Factor 4 alpha (HNF4a) (AID 2282982); settings: HepG2 HNF4a transactivation reporter, mRNA readout
Sequence of Hepatocyte nuclear factor 4-alpha (Homo sapiens) (P41235 whole entry, looked up, the tested form may be a part): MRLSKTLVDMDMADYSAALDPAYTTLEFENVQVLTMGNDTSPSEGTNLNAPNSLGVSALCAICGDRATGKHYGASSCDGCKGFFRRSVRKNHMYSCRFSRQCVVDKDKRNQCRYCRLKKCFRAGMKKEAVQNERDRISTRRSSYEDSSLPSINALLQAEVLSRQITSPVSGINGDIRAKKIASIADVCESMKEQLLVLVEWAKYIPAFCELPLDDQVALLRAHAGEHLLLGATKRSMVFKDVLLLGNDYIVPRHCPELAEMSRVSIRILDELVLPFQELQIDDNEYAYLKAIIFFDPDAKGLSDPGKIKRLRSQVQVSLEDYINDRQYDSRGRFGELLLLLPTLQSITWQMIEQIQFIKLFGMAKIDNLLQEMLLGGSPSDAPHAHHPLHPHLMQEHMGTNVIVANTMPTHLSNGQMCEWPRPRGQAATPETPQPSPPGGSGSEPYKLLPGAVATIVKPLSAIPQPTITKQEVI
Summary of the method: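 HepG2 cells transiently transfected with HNF4a-Gal4 chimera and GAL4-UAS reporter units, dosed for 24 h. Reporter mRNA measured by RT-PCR, fluorescent primer extension and capillary electrophoresis; gain-of-signal fitted relative to DMSO.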

[11] = ATG_M_06_TRANS: Attagene TRANS-FACTORIAL HepG2 Assay for M06 Transcription Factor (Internal Marker) (AID 2282983); settings: HepG2 Attagene TRANS M06 internal marker reporter
Summary of the method: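 After a 24 h chemical treatment of transfected HepG2, RNA underwent DNase I treatment, reverse transcription and reporter-specific PCR; labelled, HpaI-digested products were sized by capillary electrophoresis. Signal increase relative to DMSO defined activity.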

[12] = target: Transcriptional activator Myb (Homo sapiens) (UniProt P10242); assay: ATG_Myb_CIS: Attagene CIS-FACTORIAL HepG2 Assay for human Myeloblastosis (Myb) Proto-Oncogene Transcription Factor (AID 2282986; active means hit-call score of the fitted dose curve at least 0.9, where 1 is the maximum; inactive means score below 0.9); settings: HepG2 Attagene CIS-FACTORIAL Myb reporter transcription; actives raise or lower the signal
Sequence of Transcriptional activator Myb (Homo sapiens) (P10242 whole entry, looked up): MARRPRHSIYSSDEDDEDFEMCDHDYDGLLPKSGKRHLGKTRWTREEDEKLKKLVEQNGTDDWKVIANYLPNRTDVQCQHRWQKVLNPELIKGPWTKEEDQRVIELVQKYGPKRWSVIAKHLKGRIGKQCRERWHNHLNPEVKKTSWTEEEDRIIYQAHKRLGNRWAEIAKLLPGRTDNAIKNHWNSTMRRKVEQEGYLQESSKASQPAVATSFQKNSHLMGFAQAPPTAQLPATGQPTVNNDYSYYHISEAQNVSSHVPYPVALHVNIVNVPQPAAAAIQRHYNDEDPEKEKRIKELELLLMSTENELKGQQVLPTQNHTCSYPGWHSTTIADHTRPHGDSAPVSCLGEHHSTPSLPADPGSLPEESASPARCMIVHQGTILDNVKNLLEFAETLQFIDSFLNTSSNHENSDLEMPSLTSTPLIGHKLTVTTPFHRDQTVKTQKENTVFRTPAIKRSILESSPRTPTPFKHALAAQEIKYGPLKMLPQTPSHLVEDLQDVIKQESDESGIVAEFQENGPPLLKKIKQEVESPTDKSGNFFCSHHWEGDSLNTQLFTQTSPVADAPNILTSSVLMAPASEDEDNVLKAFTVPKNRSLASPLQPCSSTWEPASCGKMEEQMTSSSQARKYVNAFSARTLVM
Summary of the method: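 Transiently transfected HepG2 cells, treated 24 h. Reporter mRNA quantified by RT-PCR/capillary electrophoresis; bidirectional fit relative to DMSO.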

[13] = target: Nuclear receptor subfamily 1 group I member 3 (Homo sapiens) (UniProt Q14994); assay: ATG_CAR_TRANS: Attagene TRANS-FACTORIAL HepG2 Assay for human Constitutive Androstane Receptor (CAR) (AID 2282969); settings: HepG2 Attagene TRANS-FACTORIAL CAR reporter;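 further: activators raise reporter mRNA above DMSO so AC50 marks induction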
Summary of the method: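 HepG2 cells transiently transfected with GAL4-UAS reporter units; TRANS format reads activity of exogenous chimeric NR-Gal4 protein. After 24 h dosing, reporter mRNA quantified by RT-PCR, 6-FAM labelling and capillary electrophoresis; gain of signal fitted against DMSO.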

[14] = target: Estrogen receptor (Homo sapiens) (UniProt P03372); assay: ATG_ERa_TRANS: Attagene TRANS-FACTORIAL HepG2 Assay for human Estrogen Receptor alpha (ERa) (AID 2282970); settings: HepG2 Attagene TRANS ERa GAL4 reporter, mRNA
Sequence of Estrogen receptor (Homo sapiens) (P03372 whole entry, looked up, the tested form may be a part): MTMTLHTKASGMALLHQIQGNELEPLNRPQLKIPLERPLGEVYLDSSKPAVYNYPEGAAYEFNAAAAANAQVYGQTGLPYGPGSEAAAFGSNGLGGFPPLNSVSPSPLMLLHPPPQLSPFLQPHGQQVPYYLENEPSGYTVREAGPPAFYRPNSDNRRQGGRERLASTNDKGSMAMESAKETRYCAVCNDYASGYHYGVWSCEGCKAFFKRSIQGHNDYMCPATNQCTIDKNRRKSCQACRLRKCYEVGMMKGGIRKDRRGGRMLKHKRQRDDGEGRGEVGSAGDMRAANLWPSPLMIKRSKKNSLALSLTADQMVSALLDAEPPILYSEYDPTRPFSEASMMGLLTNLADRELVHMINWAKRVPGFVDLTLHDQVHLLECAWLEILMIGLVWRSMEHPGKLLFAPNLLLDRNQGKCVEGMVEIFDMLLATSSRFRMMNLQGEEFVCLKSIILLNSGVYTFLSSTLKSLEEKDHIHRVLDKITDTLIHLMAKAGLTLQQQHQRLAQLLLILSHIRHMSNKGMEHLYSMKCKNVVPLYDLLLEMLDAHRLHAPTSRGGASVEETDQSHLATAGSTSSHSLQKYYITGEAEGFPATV
Summary of the method: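 After 24 h of compound treatment, RNA from HepG2 cells bearing transfected GAL4-UAS reporter constructs is converted to cDNA, amplified and fluorescently labelled. Capillary electrophoresis resolves the ERa-linked reporter; DMSO serves as negative control.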

[15] = ATG_M_19_TRANS: Attagene TRANS-FACTORIAL HepG2 Assay for M19 Transcription Factor (Internal Marker) (AID 2282974); settings: HepG2 Attagene TRANS-FACTORIAL M19 internal marker reporter
Summary of the method: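 Reporter mRNA induction was measured in transfected HepG2 cells 24 h after dosing. Endpoint fitted upward relative to DMSO and serves as a background control within the multiplexed TRANS panel.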

[16] = target: Estrogen-related receptor gamma (Homo sapiens) (UniProt P62508); assay: ATG_ERRg_TRANS: Attagene TRANS-FACTORIAL HepG2 Assay for human Estrogen-Related Receptor gamma (ERRg) (AID 2282977); settings: HepG2 Attagene TRANS reporter, ERRg transactivation;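 further: hits increase reporter signal over DMSO so potencies reflect activators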
Sequence of Estrogen-related receptor gamma (Homo sapiens) (P62508 whole entry, looked up, the tested form may be a part): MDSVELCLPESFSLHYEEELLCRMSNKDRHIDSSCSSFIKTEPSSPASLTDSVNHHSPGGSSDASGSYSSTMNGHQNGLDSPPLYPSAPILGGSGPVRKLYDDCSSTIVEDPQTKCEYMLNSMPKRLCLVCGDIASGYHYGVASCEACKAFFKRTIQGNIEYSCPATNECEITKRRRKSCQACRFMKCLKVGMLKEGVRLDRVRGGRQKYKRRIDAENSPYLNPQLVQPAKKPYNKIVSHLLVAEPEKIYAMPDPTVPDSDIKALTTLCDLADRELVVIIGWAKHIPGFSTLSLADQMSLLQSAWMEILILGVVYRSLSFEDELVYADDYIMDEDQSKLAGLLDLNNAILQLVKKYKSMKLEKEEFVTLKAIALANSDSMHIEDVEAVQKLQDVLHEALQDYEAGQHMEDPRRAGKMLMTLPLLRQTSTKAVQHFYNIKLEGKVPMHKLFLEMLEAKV
Summary of the method: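 Transfect HepG2 with multiple GAL4-UAS reporter transcription units; dose chemicals 24 h; isolate RNA, reverse-transcribe with oligo(dT), PCR-amplify, label with 6-FAM, digest with HpaI; size fragments by capillary electrophoresis. DMSO serves as negative control.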

[17] = target: Glucocorticoid receptor (Homo sapiens) (UniProt P04150); assay: ATG_GR_TRANS: Attagene TRANS-FACTORIAL HepG2 Assay for human Glucocorticoid Receptor (GR) (AID 2282978); settings: HepG2 Attagene TRANS GR reporter, mRNA transcription;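 further: activators score as hits since higher reporter transcript over DMSO is fitted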
Sequence of Glucocorticoid receptor (Homo sapiens) (P04150 whole entry, looked up, the tested form may be a part): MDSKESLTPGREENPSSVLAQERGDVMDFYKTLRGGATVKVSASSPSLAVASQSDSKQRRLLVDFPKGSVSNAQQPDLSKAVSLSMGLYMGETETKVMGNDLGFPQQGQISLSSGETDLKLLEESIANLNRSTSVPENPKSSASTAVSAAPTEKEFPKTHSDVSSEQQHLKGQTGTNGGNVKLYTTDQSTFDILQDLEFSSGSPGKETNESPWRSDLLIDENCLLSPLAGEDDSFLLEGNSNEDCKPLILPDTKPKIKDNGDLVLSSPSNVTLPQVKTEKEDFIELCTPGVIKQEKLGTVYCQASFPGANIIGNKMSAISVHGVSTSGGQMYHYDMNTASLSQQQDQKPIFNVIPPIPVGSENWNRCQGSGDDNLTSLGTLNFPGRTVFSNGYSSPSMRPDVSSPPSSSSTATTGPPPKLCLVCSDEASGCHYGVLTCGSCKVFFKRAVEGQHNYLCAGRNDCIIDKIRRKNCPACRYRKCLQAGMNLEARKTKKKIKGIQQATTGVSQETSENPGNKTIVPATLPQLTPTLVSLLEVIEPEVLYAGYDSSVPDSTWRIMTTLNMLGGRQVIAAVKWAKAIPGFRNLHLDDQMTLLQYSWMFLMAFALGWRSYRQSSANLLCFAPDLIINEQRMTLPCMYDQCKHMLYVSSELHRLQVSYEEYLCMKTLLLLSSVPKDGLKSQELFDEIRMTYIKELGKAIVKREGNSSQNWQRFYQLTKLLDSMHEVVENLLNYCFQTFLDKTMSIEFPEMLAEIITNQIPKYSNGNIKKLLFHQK
Summary of the method: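 Reporter transcript levels, detected by fluorescence after RT-PCR and capillary electrophoresis, served as the endpoint. HepG2 cells bearing transfected GAL4-UAS reporters responsive to NR-GAL4 chimeras were incubated with compound 24 h; DMSO defined baseline.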

[18] = target: Nuclear receptor subfamily 4 group A member 2 (Homo sapiens) (UniProt P43354); assay: ATG_NURR1_TRANS: Attagene TRANS-FACTORIAL HepG2 Assay for human Nuclear Receptor Related Protein 1 (NURR1) (AID 2282985); settings: HepG2 Attagene TRANS reporter, mRNA readout
Sequence of Nuclear receptor subfamily 4 group A member 2 (Homo sapiens) (P43354 whole entry, looked up, the tested form may be a part): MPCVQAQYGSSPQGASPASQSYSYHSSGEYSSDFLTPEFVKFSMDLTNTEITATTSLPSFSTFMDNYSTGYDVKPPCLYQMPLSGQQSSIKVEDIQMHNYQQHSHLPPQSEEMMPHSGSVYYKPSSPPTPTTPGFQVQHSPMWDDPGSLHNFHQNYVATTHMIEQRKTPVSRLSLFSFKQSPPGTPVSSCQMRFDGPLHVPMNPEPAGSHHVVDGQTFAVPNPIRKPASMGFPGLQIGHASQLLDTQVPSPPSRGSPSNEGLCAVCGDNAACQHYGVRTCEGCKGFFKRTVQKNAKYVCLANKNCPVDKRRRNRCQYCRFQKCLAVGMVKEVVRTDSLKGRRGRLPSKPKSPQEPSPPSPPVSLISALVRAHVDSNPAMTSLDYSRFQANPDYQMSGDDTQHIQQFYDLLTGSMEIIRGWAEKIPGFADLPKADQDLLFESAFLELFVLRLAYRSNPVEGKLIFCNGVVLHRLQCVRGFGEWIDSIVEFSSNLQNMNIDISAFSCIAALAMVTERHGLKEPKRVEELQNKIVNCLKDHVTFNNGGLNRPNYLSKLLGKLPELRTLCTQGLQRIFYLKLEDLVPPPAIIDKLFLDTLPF
Summary of the method: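 HepG2 cells transiently transfected with NURR1-Gal4 chimera and GAL4-UAS reporter units; after 24 hr compound exposure, reporter mRNA quantified by RT-PCR and capillary electrophoresis; gain of signal fitted against DMSO.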

[19] = ATG_M_32_TRANS: Attagene TRANS-FACTORIAL HepG2 Assay for M32 Transcription Factor (Internal Marker) (AID 2282984); settings: HepG2 Attagene TRANS M32 internal marker reporter;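 further: transcript level of a background control reporter unit measured by RT-PCR and capillary electrophoresis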
Summary of the method: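 HepG2 cells transiently transfected with GAL4-UAS reporter units, dosed for 24 hours. Reporter mRNA quantified by RT-PCR, 6-FAM labelling, HpaI digestion and capillary electrophoresis; internal-marker signal fitted upward relative to DMSO.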

[20] = target: Steroid hormone receptor ERR1 (Homo sapiens) (UniProt P11474); assay: ATG_ERRa_TRANS: Attagene TRANS-FACTORIAL HepG2 Assay for human Estrogen-Related Receptor alpha (ERRa) (AID 2282971); settings: HepG2 Attagene TRANS reporter, ERRa transactivation
Summary of the method: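 Transfected HepG2, 24 h dosing, ERRa-Gal4 chimera driving GAL4-UAS reporter. Readout: reporter mRNA via RT-PCR plus capillary electrophoresis (fluorescence). Positive direction vs DMSO control.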

Measured: AC50

CCOC(=O)OC(=O)OCC
not listed: [13] | [14] | [15] | [16] | [17] | [18] | [19] | [20]
inactive: all other assays above

C=Cc1ccc(OC(C)=O)cc1
active: [14] 31.6 µM | [5] 53.7 µM
not listed: [4] | [6] | [7] | [8] | [9] | [19] | [20]
inactive: all other assays above

C=C(C)C1CC=C(C)CC1 (stereo not drawn)
inactive: [1] | [2] | [3] | [13] | [14] | [5] | [6] | [8] | [9] | [11] | [12]

[Cl][Sc]([Cl])[Cl]
not listed: [4] | [7] | [8] | [11] | [14] | [18] | [19] | [20]
inactive: all other assays above

c1ccc2c(c1)[nH]c1ccccc12
not listed: [4] | [7] | [8] | [11] | [12] | [16] | [20]
inactive: all other assays above

CCCC1CCCC(=O)O1 (stereo not drawn)
not listed: [4] | [6] | [7] | [10] | [11] | [16] | [18] | [20]
inactive: all other assays above

O=C(C=Cc1ccccc1)OCCc1ccccc1
active: [14] 29.4 µM
not listed: [4] | [7] | [9] | [10] | [11] | [16] | [19] | [20]
inactive: all other assays above

CC1=CC=C(C(C)C)CC1
inactive: [1] | [2] | [3] | [13] | [14] | [15] | [8] | [10] | [11] | [12]

CCC(=O)C1CC(C(C)C)CC=C1C (stereo not drawn)
inactive: [1] | [2] | [3] | [14] | [20] | [5] | [16] | [17] | [8] | [11] | [12]

CCCCCCOC(=O)CCCCC(=O)OCCCCCC
not listed: [4] | [8] | [10] | [13] | [15] | [17] | [18] | [19]
inactive: all other assays above

Source: PubChem BioAssay (EPA / NIEHS)
